PubChem BioAssay (NCATS)
Results filed as inconclusive are left out. Values without a mark were called inactive. The source made the active and inactive calls. Calls follow the shape of the dose curve; as a rule, active = well fitted cell-killing curve with a large enough effect; inconclusive = small, poorly fitted or top-dose-only effect, or effect the other way; inactive = no such curve, though single readings can be large or run the other way.

assay: Quantitative High-Throughput drug screen in 47 multiple myeloma cell lines against the NCATS MIPE library collection: Karpas417_ECACC cell viability assay (AID 1918961); details: Karpas417 myeloma viability, CellTiter-Glo ATP luminescence, 48 h; viability (% of DMSO): at 45.8 µM (top of the series)
Text: PI: Beverly A. Mock Ph.D.
Laboratory of Cancer Biology and Genetics,
Center for Cancer Research, National Cancer Institute,
National Institute of Health, Bethesda, Maryland
Drug resistance and disease progression are common in multiple myeloma (MM) patients, underscoring the need for new therapeutic combinations. […] We hypothesized that effective combinations would reduce MYC expression and enhance p16 activity. […] These preclinical data identify potentially useful drug combinations for evaluation in drug-resistant MM and reveal potential mechanisms of combined drug sensitivity.
Described herein is the primary MIPE qHTS used to cherrypick compounds. Validated compounds were then further tested for potential synergistic activiy.
[1] Peat TJ, Gaikwad SM, Dubois W, Gyabaah-Kessie N, Zhang S, Gorjifard S, Phyo Z, Andres M, Hughitt VK, Simpson RM, Miller MA, Girvin AT, Taylor A, Williams D, D'Antonio N, Zhang Y, Rajagopalan A, Flietner E, Wilson K, Zhang X, Shinn P, Klumpp-Thomas C, McKnight C, Itkin Z, Chen L, Kazandijian D, Zhang J, Michalowski AM, Simmons JK, Keats J, Thomas CJ, Mock BA. Drug combinations identified by high-throughput screening promote cell cycle transition and upregulate Smad pathways in myeloma. Cancer Lett. 2023 Aug 1;568:216284. doi: 10.1016/j.canlet.2023.216284. Epub 2023 Jun 24. PMID: 37356470; PMCID: PMC10408729.
SEQUENCE No. (e.g., 1, 2, 3, etc.); […] (e.g., Cells, Incubation, Reagent, etc.); VALUE and DESCRIPTION.
1; Cells; 5 uL; white, solid bottom 1536-well Greiner assay plate.
2; Compounds; 23 nL; Kalypsis pin tool (Wako USA) equipped with a 1536-well pin head to transfer to the assay plates.
3; Incubation; 48 hours; 37C incubation.
4; Reagent;5uL; CellTiter Glo (Promega).
5; Detector; 425V; Luminescence; Viewlux PerkinElmer.
NOTES (numbers refer to Sequence numbers above)
1. The cell-based screening methods employed in this study were like those previously published. Briefly, the corresponding myeloma cell lines were screened in 1,536-well plates with 500 cells, 5-uL per well for inhibition of cell viability (assessed by measuring ATP levels with CellTiterGlo).
2. NCATS MIPE 4.0 library of approved and investigational drugs were added using the Kalypsis pin tool. Wells treated with DMSO only for 100% viability and media only wells for 0% viability were used as controls.
3. The assay plates were covered and incubated for 48 hours in a 37C, 5% CO2 incubator with controlled humidity.
4. After 48 hours, CellTilter-GloTM luminescent substrate mix (Promega) reagent was added to the assay plate and plates we incubated for 5 min at room temperature.
5. Signal was measured as median relative luminescence units on a ViewLux (PerkinElmer) multiplate reader.
[1] Heske CM, Davis MI, Baumgart JT, Wilson K, Gormally MV, Chen L, Zhang X, Ceribelli M, Duveau DY, Guha R, Ferrer M, Arnaldez FI, Ji J, Tran HL, Zhang Y, Mendoza A, Helman LJ, Thomas CJ. Matrix Screen Identifies Synergistic Combination of PARP Inhibitors and Nicotinamide Phosphoribosyltransferase (NAMPT) Inhibitors in Ewing Sarcoma. Clin Cancer Res. 2017 Dec 1;23(23):7301-7311. doi: 10.1158/1078-0432.CCR-17-1121. Epub 2017 Sep 12. PMID: 28899971; PMCID: PMC6636827.
Potency is read from the fitted curve at half-maximal effect.

| Structure (SMILES) | Potency | viability (% of DMSO) |
| --- | --- | --- |
| Cc1c(O)cccc1C(=O)N[C@@H](CSc1ccccc1)[C@H](O)CN1C[C@H]2CCCC[C@@H]2C[C@@H]1C(=O)NC(C)(C)C | 14.8 µM (active) | – |
| C[N+](C)(C)CC(=O)O | – | 96.6% |
| O=C(CCCCCCC(=O)Nc1ccccc1)NO | 1.05 µM (active) | – |
| Cc1[nH]c(C=C2C(=O)Nc3ccc(S(=O)(=O)Cc4c(Cl)cccc4Cl)cc32)c(C)c1C(=O)N1CCC[C@H]1CN1CCCC1 | 1.48 µM (active) | – |
| CC(C)=CC[C@@H](O)C1=CC(=O)c2c(O)ccc(O)c2C1=O | 1.18 µM (active) | – |
| O=C(Nc1ccccc1Br)N[C@@H]1CCN(c2ccc(C(F)(F)F)cn2)C1 | – | 183% |
| OC[C@H]1O[C@@H](n2cnc3c2NC=NC[C@@H]3O)C[C@H]1O | – | 132% |
| O=C(NCc1ccccc1)c1csc(Nc2ccncn2)n1 | 10.5 µM (active) | – |
| CCOC(=O)C1=C(N)Oc2ccc(Br)cc2C1C(C#N)C(=O)OCC (stereo not given) | 8.33 µM (active) | – |
| CS(=O)c1ccc(-c2nc(-c3ccc(F)cc3)c(-c3ccncc3)[nH]2)cc1 (stereo not given) | 3.82 µM (active) | – |
| Nc1ncnc2c1ncn2[C@@H]1O[C@H](CO)C[C@@H]1O | – | 141% |
| NC1=N[C@@]2(c3cc(NC(=O)c4ccc(F)cn4)ccc3F)COC[C@@H]2CS1 | – | 105% (active) |
| O=C1C(Cl)=C(NCCN2CCOCC2)C(=O)c2ncccc21 | 3.32 µM (active) | – |
| CC(=NNC(=S)N1CCC1)c1ccccn1 | – | 5.95% |
| CC(=Cc1ccccc1)C=C1SC(=S)N(CC(=O)O)C1=O | – | 185% |
| NC1CCC(Nc2nc(Nc3ccc(C(=O)N4CCCCC4)cc3)c3ncn(-c4cccc(F)c4)c3n2)CC1 (stereo not given) | – | 135% |
| CN(C)c1cc(NC(=O)CNC(C)(C)C)c(O)c2c1C[C@@H]1C[C@H]3[C@H](N(C)C)C(=O)C(C(N)=O)=C(O)[C@@]3(O)C(=O)C1=C2O | – | 117% |
| COc1ccc(-c2coc3cc(O)ccc3c2=O)cc1 | – | 91.5% |
| COc1cc2ncnc(-n3nc(-c4ccccn4)nc3N)c2cc1OC | 0.132 µM (active) | – |
| C=C1C(=O)OC(CCCCCCCC)C1C(=O)O (stereo not given) | – | 74% (active) |

| Structure (SMILES) | Potency | viability (% of DMSO) |
| --- | --- | --- |
| COCCOc1nc(-c2ccc(Cl)c(Cl)c2)n(-c2ccc(NC(=O)CCl)cc2)n1 | 16.6 µM (active) | – |
| CC[C@]1(O)C[C@@H]2CN(CCc3c([nH]c4ccccc34)[C@@](C(=O)OC)(c3cc4c(cc3OC)N(C=O)[C@@H]3C45CCN4CC=C[C@](CC)([C@H]45)[C@@H](OC(C)=O)[C@]3(O)C(=O)OC)C2)C1 (stereo not given in full) | – | 214% |
| COc1ncc(-c2ccc3nccc(-c4ccnnc4)c3c2)cc1NS(=O)(=O)c1ccc(F)cc1F | – | 3.54% |
| O=C1c2ccccc2-[n+]2ccc3c([nH]c4ccccc43)c21 | 8.33 µM (active) | – |
| C[C@]12CC[C@@H]3c4ccc(O)cc4CC[C@H]3[C@H]1C[C@@H](O)[C@H]2O | – | 84.2% |
| COc1cc2nc(-c3ccc(N4CCN(C)CC4)cc3)nc(NCCN3CCOCC3)c2cc1OC | 0.0166 µM (active) | – |
| C[C@@H]1CCN(C(=O)CC#N)C[C@H]1N(C)c1ncnc2[nH]ccc12 | – | 147% |
| COc1cc2ncnc(Nc3ccc(F)c(Cl)c3)c2cc1OCCCN1CCOCC1 | 3.4 µM (active) | – |
| CON=C(C(=O)N[C@@H]1C(=O)N2C(C(=O)OCOC(=O)C(C)(C)C)=C(C=Cc3scnc3C)CS[C@H]12)c1csc(N)n1 | 20.9 µM (active) | – |
| COc1ccc(-c2oc3c(CC=C(C)C)c(OC4O[C@H](CO)[C@@H](O)[C@H](O)[C@@H]4O)cc(O)c3c(=O)c2OC2O[C@@H](C)[C@H](O)[C@@H](O)[C@@H]2O)cc1 (stereo not given in full) | 10.5 µM (active) | – |
| Nc1nc(F)nc2c1ncn2[C@@H]1O[C@H](COP(=O)(O)O)[C@@H](O)[C@H]1O | 4.18 µM (active) | – |
| CC(C)(C)C(=O)Oc1ccc2c(c1)nc(NC(=O)c1cccc([N+](=O)[O-])c1)n2CCCO | – | 179% |
| O=c1c(-c2ccc(O)cc2)coc2cc(O)ccc12 | – | 150% |
| CC1(C)S[C@H]2[C@H](NC(=O)[C@@H](N)c3ccc(O)cc3)C(=O)N2[C@@H]1C(=O)O | 1.66 µM (active) | – |
| CCc1ccc(OCc2ccccc2C(=O)Nc2ccc3nc(C)cc(N)c3c2)cc1 | 1.87 µM (active) | – |
| O=C1NC(=O)C(=Cc2cccc(C(F)(F)F)c2)S1 | 26.4 µM (active) | – |
| COc1cc(O)c2c(c1)C(=O)c1cc(C)cc(O)c1C2=O | – | 115% [at 23.2 µM] |
| Oc1ccc(C2=Cc3ccc(O)cc3OC2)cc1 | 2.64 µM (active) | – |
| O=C1NC(=O)C(=Cc2ccc(-c3ccc(F)cc3)o2)S1 | 1.66 µM (active) | – |
| CC(C)C(C)C=CC(C)C1CCC2C3=CC=C4CC(O)CCC4(C)C3CCC21C (stereo not given) | – | 119% |
